Consider six compounds from PubChem BioAssay (EPA / NIEHS).

Read-out in test [1]: Nuclear factor erythroid 2-related factor 2 (Homo sapiens) (UniProt Q16236)
Description: LTEA_HepaRG_NFE2L2: Life Technologies and Expression Analysis (LTEA) Assay for Nuclear factor erythroid 2-related factor 2 (NFE2L2) Transcription Factor using HepaRG (AID 2283527).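 On outcome: TaqMan qRT-PCR transcript level normalised to ACTB GAPDH and POLR2A housekeeping genes.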 The conditions noted are these: mRNA level, 48 h; actives raise or lower the signal. The method in brief:
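NFE2L2 transcript level was read by qRT-PCR (housekeeping ACTB/GAPDH/POLR2A normalisation) after 48 h chemical treatment of HepaRG in serum-free induction medium. Duplicate 8-point half-log curves, top 100 uM, 0.5% DMSO vehicle; up- or down-regulation fitted against vehicle.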

Read-out in test [2]: Signal transducer and activator of transcription 3 (Homo sapiens) (UniProt P40763)
Description: LTEA_HepaRG_STAT3: Life Technologies and Expression Analysis (LTEA) Assay for Signal transducer and activator of transcription (STAT3) using HepaRG (AID 2283529). The conditions noted are these: mRNA level, 48 h; actives raise or lower the signal. The method in brief:
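STAT3 transcript quantified by qRT-PCR against three housekeeping genes (ACTB, GAPDH, POLR2A), fitted both directions relative to DMSO. HepaRG cultures exposed 48 h to eight half-log concentrations, top 100 uM, 0.5% DMSO, serum-free induction medium.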

Read-out in test [3]: solute carrier (SLCO1B1), SLCO1B1 (gene 10599)
Description: LTEA_HepaRG_SLCO1B1: Life Technologies and Expression Analysis (LTEA) Assay for solute carrier (SLCO1B1) using HepaRG (AID 2283530). The conditions noted are these: mRNA level, 48 h; actives raise or lower the signal. The method in brief: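 Differentiated human HepaRG cells were exposed for 48 h in serum-free induction medium to eight half-log concentrations, top 100 uM, in 0.5% DMSO. SLCO1B1 mRNA was measured by qRT-PCR, normalized to ACTB, GAPDH and POLR2A, and fitted bidirectionally against DMSO.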

Read-out in test [4]: sulfotransferase 2A1 (SULT2A1), SULT2A1 (gene 6822)
Description: LTEA_HepaRG_SULT2A1: Life Technologies and Expression Analysis (LTEA) Assay for sulfotransferase 2A1 (SULT2A1) using HepaRG (AID 2283531). The conditions noted are these: mRNA level, 48 h; actives raise or lower the signal. The procedure, abridged: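 HepaRG human liver cells, 48 h exposure in serum-free induction medium to 8 half-log concentrations topping at 100 µM (0.5% DMSO), duplicate wells. SULT2A1 mRNA measured by TaqMan qRT-PCR, normalized to ACTB/GAPDH/POLR2A; bidirectional fit against DMSO.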

Read-out in test [5]: Transforming Growth Factor (TGFA), TGFA (gene 7039)
Description: LTEA_HepaRG_TGFA: Life Technologies and Expression Analysis (LTEA) Assay for Transforming Growth Factor (TGFA) using HepaRG (AID 2283532). The conditions noted are these: mRNA level, 48 h; actives raise or lower the signal. The method in brief:
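TGFA transcript quantified by qRT-PCR (Fluidigm arrays) against three housekeeping genes, after 48 hours chemical treatment of HepaRG cells. Top concentration 100 uM with half-log dilutions, 8 points, duplicates, 0.5% DMSO.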

Read-out in test [6]: Transforming Growth Factor (TGFB1), TGFB1 (gene 7040)
Description: LTEA_HepaRG_TGFB1: Life Technologies and Expression Analysis (LTEA) Assay for Transforming Growth Factor (TGFB1) Transporter using HepaRG (AID 2283533). The conditions noted are these: mRNA level, 48 h; actives raise or lower the signal. The method in brief: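 Differentiated HepaRG cells exposed 48 hr in serum-free induction medium to eight half-log concentrations up to 100 uM (0.5% DMSO), duplicate; TGFB1 mRNA by TaqMan qRT-PCR normalised to ACTB, GAPDH, POLR2A; bidirectional fit against DMSO.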

Read-out in another test: TIMP1, TIMP1 (gene 7076)
Description: LTEA_HepaRG_TIMP1: Life Technologies and Expression Analysis (LTEA) Assay for TIMP1 using HepaRG (AID 2283534). The conditions noted are these: mRNA level, 48 h; actives raise or lower the signal. The method in brief:
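Differentiated HepaRG cells exposed 48 h in serum-free induction medium, duplicates, eight half-log concentrations from 100 uM in 0.5% DMSO. TIMP1 mRNA by qRT-PCR normalized to ACTB, GAPDH, POLR2A; bidirectional fitting against DMSO.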

Read-out in test [7]: Tumor necrosis factor receptor 1 (TNFRSF1A), TNFRSF1A (gene 7132)
Description: LTEA_HepaRG_TNFRSF1A: Life Technologies and Expression Analysis (LTEA) Assay for Tumor necrosis factor receptor 1 (TNFRSF1A) using HepaRG (AID 2283535). The conditions noted are these: mRNA level, 48 h; actives raise or lower the signal. The method in brief:
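Differentiated HepaRG cells in serum-free induction medium, exposed 48 h in duplicate to 8 half-log concentrations up to 100 uM in 0.5% DMSO. TNFRSF1A mRNA by Fluidigm TaqMan qRT-PCR, normalized to ACTB, GAPDH, POLR2A; bidirectional fit.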

Read-out in test [8]: Cellular tumor antigen p53 (Homo sapiens) (UniProt P04637)
Description: LTEA_HepaRG_TP53: Life Technologies and Expression Analysis (LTEA) Assay for Tumor Protein P53 (TP53) using HepaRG (AID 2283537). The conditions noted are these: mRNA level, 48 h; actives raise or lower the signal. The method in brief:
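Differentiated HepaRG cells in serum-free induction medium exposed 48 h in duplicate to 8 half-log concentrations, top 100 uM, 0.5% DMSO. TP53 mRNA by TaqMan qRT-PCR (Fluidigm), normalized to ACTB, GAPDH, POLR2A; fitted bidirectionally versus DMSO.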

Read-out in test [9]: UDP glucuronosyltransferase (UGT1A1), UGT1A1 (gene 54658)
Description: LTEA_HepaRG_UGT1A1: Life Technologies and Expression Analysis (LTEA) Assay for UDP glucuronosyltransferase (UGT1A1) using HepaRG (AID 2283538). The conditions noted are these: mRNA level, 48 h; actives raise or lower the signal. The method in brief:
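UGT1A1 transcript level, measured by qRT-PCR with three housekeeping genes for normalization, after 48 h treatment of human HepaRG cells (0.5% DMSO, duplicates, up to 100 uM, half-log steps, 8 points). Curves fit both directions against DMSO baseline.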

Read-out in test [10]: UDP glucuronosyltransferase (UGT1A6), UGT1A6 (gene 54578)
Description: LTEA_HepaRG_UGT1A6: Life Technologies and Expression Analysis (LTEA) Assay for UDP glucuronosyltransferase (UGT1A6) using HepaRG (AID 2283539). The conditions noted are these: mRNA level, 48 h; actives raise or lower the signal. The method in brief: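 Differentiated HepaRG cells, ~100,000/well, were exposed for 48 h in serum-free induction medium with 0.5% DMSO to 8-point half-log series topping at 100 uM, in duplicate. mRNA measured by Fluidigm TaqMan qRT-PCR, normalized to ACTB, GAPDH and POLR2A.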

Read-out in test [11]: X-box binding protein 1 (XBP1), XBP1 (gene 7494)
Description: LTEA_HepaRG_XBP1: Life Technologies and Expression Analysis (LTEA) Assay for X-box binding protein 1 (XBP1) using HepaRG (AID 2283540). The conditions noted are these: mRNA level, 48 h; actives raise or lower the signal. The method in brief:
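Differentiated human HepaRG cells in serum-free induction medium exposed 48 h in duplicate to eight half-log concentrations up to 100 uM in 0.5% DMSO. XBP1 mRNA measured by Fluidigm TaqMan qRT-PCR, normalized to ACTB, GAPDH, POLR2A; bidirectional fitting against DMSO.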

The nature of test [12]: TOX21_p53_BLA_p2_viability: Viability Assessment in the Tox21 HCT-116 p53 Agonism Beta-lactamase Assay, Phase 2 (AID 2283591; active means hit-call score of the fitted dose curve at least 0.9, where 1 is the maximum;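 further: compound exposure lasted 16 h at 37 °C; actives lower the ATP signal meaning cytotoxicity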). The procedure, abridged: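 Cytotoxicity readout: CellTiter-Glo ATP luminescence, 30 min at room temperature, after the beta-lactamase read. Cells were HCT116 exposed 16 h at 37C to compounds pin-transferred at 217-fold dilution from DMSO stocks.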

In test [13] the target is Cellular tumor antigen p53 (Homo sapiens) (UniProt P04637). Description: TOX21_p53_BLA_p2_ratio: Tox21 HCT-116 p53 Agonism Beta-lactamase Assay, Ratio, Phase 2 (AID 2283592; active means hit-call score of the fitted dose curve at least 0.9, where 1 is the maximum). The method in brief: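 First, HCT116 reporter cells settle for 5 h at 37C. Next, DMSO compound solutions are pinned in (217-fold dilution) and left 16 h. Finally, CCF4-AM substrate is loaded 2 h at room temperature and the 460/530 nm ratio read.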

A short description of test [14]: TOX21_p53_BLA_p3_viability: Viability Assessment in the Tox21 HCT-116 p53 Agonism Beta-lactamase Assay, Phase 3 (AID 2283593; active means hit-call score of the fitted dose curve at least 0.9, where 1 is the maximum;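 further: cells exposed to compound for 16 h before reading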). The procedure, abridged:
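Cellular ATP was quantified by CellTiter-Glo luminescence, read after 30 min at room temperature. Beforehand, HCT116 cells (4000/well) received compound 5 h post-seeding, 217-fold diluted from DMSO, then incubated 16 h at 37C.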

Test [15] can be described thus: LTEA_HepaRG_LDH_cytotoxicity: Cytotoxicity Assessment in the Life Technologies and Expression Analysis (LTEA) Assay (AID 2283563; active means hit-call score of the fitted dose curve at least 0.9, where 1 is the maximum;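 on AC50: LDH activity released into spent culture medium as a marker of cell death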). The method in brief: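 Differentiated HepaRG cells in serum-free induction medium, exposed 48 h in duplicate to 8 half-log concentrations up to 100 uM in 0.5% DMSO. Cytotoxicity from LDH measured in spent medium, fit relative to DMSO.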

For test [16], the target named is Cellular tumor antigen p53 (Homo sapiens) (UniProt P04637). Description: TOX21_p53_BLA_p3_ratio: Tox21 HCT-116 p53 Agonism Beta-lactamase Assay, Ratio, Phase 3 (AID 2283596; active means hit-call score of the fitted dose curve at least 0.9, where 1 is the maximum). The method in brief:
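Cells were seeded at 4000/well, rested 5 h at 37C, then dosed with DMSO compound solutions (217-fold dilution) for 16 h. CCF4-AM substrate was loaded for 2 h at room temperature, and the 460/530 nm emission ratio was fitted for gain of signal versus DMSO.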

Read-out in test [17]: Thyroid Hormone Responsive (THRSP), THRSP (gene 7069)
Description: LTEA_HepaRG_THRSP: Life Technologies and Expression Analysis (LTEA) Assay for Thyroid Hormone Responsive (THRSP) using HepaRG (AID 2283536). The conditions noted are these: mRNA level, 48 h; actives raise or lower the signal. The method in brief:
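THRSP transcript quantified by Fluidigm qRT-PCR against three housekeeping genes after 48 h chemical exposure of HepaRG cells in serum-free induction medium; eight-point half-log series, top 100 uM, 0.5% DMSO vehicle, duplicate wells.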

Several values for one entry are separate records, joined by “and”; a condition that tells them apart may be missing. Equal values may be shown once. Records with an inconclusive call do not appear. Activity calls are given as the source filed them. How the source made its calls, unless noted: active means hit-call score of the fitted dose curve at least 0.9, where 1 is the maximum; inactive means score below 0.9.

Chain of Cellular tumor antigen p53 (Homo sapiens) (P04637 whole entry, looked up): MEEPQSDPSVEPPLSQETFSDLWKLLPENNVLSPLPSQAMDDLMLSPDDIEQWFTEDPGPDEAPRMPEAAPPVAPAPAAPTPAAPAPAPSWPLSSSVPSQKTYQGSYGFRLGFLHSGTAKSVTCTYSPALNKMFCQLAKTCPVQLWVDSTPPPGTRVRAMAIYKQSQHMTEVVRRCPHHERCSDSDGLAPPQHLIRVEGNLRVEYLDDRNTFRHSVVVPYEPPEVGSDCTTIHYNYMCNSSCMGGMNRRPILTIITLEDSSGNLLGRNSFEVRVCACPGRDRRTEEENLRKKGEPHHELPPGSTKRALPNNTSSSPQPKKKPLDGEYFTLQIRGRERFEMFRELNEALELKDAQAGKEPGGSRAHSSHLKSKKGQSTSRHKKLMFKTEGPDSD
Chain of Signal transducer and activator of transcription 3 (Homo sapiens) (P40763 whole entry, looked up): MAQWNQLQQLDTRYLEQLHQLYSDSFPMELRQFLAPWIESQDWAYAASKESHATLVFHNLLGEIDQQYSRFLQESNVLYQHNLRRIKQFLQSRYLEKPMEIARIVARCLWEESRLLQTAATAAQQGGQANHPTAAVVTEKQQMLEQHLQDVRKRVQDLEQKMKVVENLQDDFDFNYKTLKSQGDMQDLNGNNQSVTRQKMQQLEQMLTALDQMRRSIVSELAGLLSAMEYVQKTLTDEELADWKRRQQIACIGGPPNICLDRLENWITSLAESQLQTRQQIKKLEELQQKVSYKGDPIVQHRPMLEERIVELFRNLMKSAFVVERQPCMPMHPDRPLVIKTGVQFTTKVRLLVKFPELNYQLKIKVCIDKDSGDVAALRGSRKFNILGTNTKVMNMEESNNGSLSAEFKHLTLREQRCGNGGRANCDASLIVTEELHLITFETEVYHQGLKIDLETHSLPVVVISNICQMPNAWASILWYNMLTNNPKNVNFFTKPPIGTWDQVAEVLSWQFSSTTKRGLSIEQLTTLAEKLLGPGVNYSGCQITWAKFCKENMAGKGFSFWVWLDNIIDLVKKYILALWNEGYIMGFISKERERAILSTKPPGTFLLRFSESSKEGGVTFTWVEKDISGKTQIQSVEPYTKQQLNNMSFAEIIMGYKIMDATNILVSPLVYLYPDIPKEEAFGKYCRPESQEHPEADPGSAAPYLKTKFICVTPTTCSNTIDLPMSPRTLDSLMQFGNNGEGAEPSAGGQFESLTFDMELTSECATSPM
Chain of Nuclear factor erythroid 2-related factor 2 (Homo sapiens) (Q16236 whole entry, looked up): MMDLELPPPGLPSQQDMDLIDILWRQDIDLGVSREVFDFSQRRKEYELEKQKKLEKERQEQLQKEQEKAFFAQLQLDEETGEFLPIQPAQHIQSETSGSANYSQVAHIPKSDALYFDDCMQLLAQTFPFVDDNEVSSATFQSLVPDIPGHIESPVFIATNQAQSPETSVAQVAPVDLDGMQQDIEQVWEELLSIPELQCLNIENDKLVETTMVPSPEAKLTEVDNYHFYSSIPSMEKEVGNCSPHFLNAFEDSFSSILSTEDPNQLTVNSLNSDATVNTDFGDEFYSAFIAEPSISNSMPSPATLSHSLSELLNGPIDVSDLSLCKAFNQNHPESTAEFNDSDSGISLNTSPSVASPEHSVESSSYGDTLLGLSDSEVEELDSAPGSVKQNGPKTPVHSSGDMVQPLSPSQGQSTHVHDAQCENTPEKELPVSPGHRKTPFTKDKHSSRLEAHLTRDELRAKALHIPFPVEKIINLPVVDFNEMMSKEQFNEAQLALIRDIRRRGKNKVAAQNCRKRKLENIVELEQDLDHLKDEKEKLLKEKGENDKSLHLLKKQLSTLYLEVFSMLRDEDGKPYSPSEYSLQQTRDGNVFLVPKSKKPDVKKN

Turning to `NC(=Nc1ccccc1)Nc1ccccc1`, the outcome in test [1], in [2], in test [3], in test [4], in test [5] and in test [6] was inactive. The outcome in the test with TIMP1, TIMP1 (gene 7076) was “inactive”; in test [7], “inactive”; in [8], “inactive”; in [9] it was “inactive”; in test [10], “inactive”; in test [11], “inactive”. For the same compound, the compound was classed as inactive in test [12], in [13] and in [14].
In the case of `CS(=O)(=O)c1ccc([C@@H](C[C@H]2CCC(=O)C2)C(=O)Nc2cnccn2)cc1Cl`, the AC50 was 0.738 µM (active) in [1]; 50 µM (active) in test [2]; 1.01 µM (active) in test [3]; 0.938 µM (active) in test [5]; 1.22 µM (active) in [6]; 14.8 µM (active) in [7]. Moreover, the results for the AC50 in test [8] and in test [11] were 1.09 µM (active) and 1.33 µM (active), respectively. The outcome is “inactive” in [4]; “inactive” with TIMP1, TIMP1 (gene 7076); “inactive” in test [9]; “inactive” in test [10]; “inactive” in test [15]; “inactive” in [12]. Besides, the compound was called inactive in [14] and in [16].
For the compound `CO[C@@H]1COCC[C@@H]1N[C@@H]1CC[C@@](C(=O)N2CCc3ncc(C(F)(F)F)cc3C2)(C(C)C)C1`, the outcome in test [1] is “inactive”; in test [2] it was “inactive”; in test [3] it was “inactive”; in test [5] it was “inactive”; in test [6] it was “inactive”; with TIMP1, TIMP1 (gene 7076), “inactive”. In addition, the outcome in [7], in test [17], in [8], in [9], in [10] and in test [11] was inactive. The outcome in test [15], in [12] and in [14] was inactive.
`Cc1c(C)c2c(c(C)c1O)CCC(C)(COc1ccc(CC3SC(=O)NC3=O)cc1)O2` (stereo unspecified): the compound was called inactive in test [1], in [2], in [5], in test [7], in test [8] and in [9]. The compound was classed as inactive in [10] and in test [11]. The AC50 in [3] is 24.7 µM (active); in [6], 12 µM (active); in the test with TIMP1, TIMP1 (gene 7076), 50 µM (active); in [15], 76.3 µM (active); in [12] it was 74.4 µM (active) and 37.1 µM (active); in [13], 15.4 µM (active) and 28.5 µM (active). For the same compound, the AC50 in [14] was 73.8 µM (active); in test [16] it was 28.1 µM (active) and 26 µM (active).
Consider `CCCCOC(=O)CCCCC(=O)OCCCC`, for which the outcome in [1], in [2], in test [3], in test [4], in [5] and in test [6] was inactive. Besides, the outcome in the test with TIMP1, TIMP1 (gene 7076) is “inactive”; in [7] it was “inactive”; in [9] it was “inactive”; in test [10], “inactive”; in [11] it was “inactive”; in test [15] it was “inactive”.
Take `CC(=O)OCC(COC(C)=O)OC(C)=O`: the compound was classed as inactive in test [1], in test [2], in test [3], in [4], in test [5] and in test [6]. For the same compound, the outcome was “inactive” with TIMP1, TIMP1 (gene 7076); “inactive” in test [7]; “inactive” in test [9]; “inactive” in [10]; “inactive” in [11]; “inactive” in test [15].

The AC50 is the concentration giving half of the maximal activity seen.
